From PubChem BioAssay (EPA / NIEHS)
Inconclusive results are not listed. The source made the active and inactive calls. Rule for the calls: active = hit-call score of the fitted dose curve at least 0.9, where 1 is the maximum; inconclusive = response in the unintended direction; inactive = score below 0.9.

These molecules were tested against Cellular tumor antigen p53 (Homo sapiens) (UniProt P04637) (assay: TOX21_p53_BLA_p4_ratio: Tox21 HCT-116 p53 Agonism Beta-lactamase Assay, Ratio, Phase 4 (AID 2283601)).
Sequence of Cellular tumor antigen p53 (Homo sapiens) (P04637 whole entry, looked up): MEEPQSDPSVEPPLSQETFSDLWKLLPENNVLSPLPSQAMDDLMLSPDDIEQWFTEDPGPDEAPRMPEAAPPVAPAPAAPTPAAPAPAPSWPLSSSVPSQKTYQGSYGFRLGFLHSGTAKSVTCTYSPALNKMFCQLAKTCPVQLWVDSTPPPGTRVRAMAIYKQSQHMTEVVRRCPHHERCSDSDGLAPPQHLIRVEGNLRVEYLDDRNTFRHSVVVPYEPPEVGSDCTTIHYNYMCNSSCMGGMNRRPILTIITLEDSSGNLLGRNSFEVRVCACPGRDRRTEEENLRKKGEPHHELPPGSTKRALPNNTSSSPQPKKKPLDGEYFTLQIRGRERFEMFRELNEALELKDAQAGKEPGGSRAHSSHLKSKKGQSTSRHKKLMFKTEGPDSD
In short: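 HCT116 cells carrying an inducible beta-lactamase reporter were plated at 4000 cells/well, rested 5 h, then exposed to compounds in DMSO (217-fold dilution) for 16 h at 37C. CCF4-AM substrate was loaded 2 h at room temperature; 460/530 nm emission ratio scored gain-of-signal versus DMSO.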

| Compound | outcome | AC50 |
| --- | --- | --- |
| COc1ccc(S(=O)(=O)Nc2nnc(CC(C)C)s2)cc1 | inactive | – |
| CO[C@H]1/C=C/O[C@@]2(C)Oc3c(C)c(O)c4c(O)c(c(/C=N/N5CCN(C6CCCC6)CC5)c(O)c4c3C2=O)NC(=O)/C(C)=C\C=C\[C@H](C)[C@H](O)[C@@H](C)[C@@H](O)[C@@H](C)[C@H](OC(C)=O)[C@@H]1C | – | 36.8 µM (active) |
| CCCN1C[C@H](CSC)C[C@@H]2c3cccc4[nH]cc(c34)C[C@H]21 | inactive | – |
| Cc1c(-c2ccccc2)oc2c(C(=O)OCCN3CCCCC3)cccc2c1=O | inactive | – |
| O=S(=O)(O)c1ccc(O)cc1 | inactive | – |
| CCCCCCCCC1CO1 (stereo not drawn) | inactive | – |
| Cc1ccc(O)c(O)c1 | inactive | – |
| O=C(O)c1ccc(Cl)c(Cl)c1 | inactive | – |
| COc1cccc2c1[C@@H]1CN(CCCCn3c(=O)[nH]c4c(sc5ncc(-c6ccccc6)nc54)c3=O)C[C@@H]1CO2 | inactive | – |
| CCC(C)[C@H]1O[C@]2(C=C[C@@H]1C)C[C@@H]1C[C@@H](C/C=C(\C)[C@@H](O[C@H]3C[C@H](OC)[C@@H](O[C@H]4C[C@H](OC)[C@H](NC(C)=O)[C@H](C)O4)[C@H](C)O3)[C@@H](C)/C=C/C=C3\CO[C@@H]4[C@H](O)C(C)=C[C@@H](C(=O)O1)[C@]34O)O2 (stereo partly drawn) | – | 12 µM (active) |
| COCC(=O)O[C@]1(CCN(C)CCCc2nc3ccccc3[nH]2)CCc2cc(F)ccc2[C@@H]1C(C)C | – | 21.6 µM (active) |
| CSc1ccc2c(c1)C(N1CCN(C)CC1)Cc1ccccc1S2 (stereo not drawn) | – | 42.4 µM (active) |
| CC(C)NCC1CCc2cc(CO)c([N+](=O)[O-])cc2N1 (stereo not drawn) | inactive | – |
